Screening data as filed in PubChem.
Pf apPOL block – Pf-apPOL DNA polymerase inhibition; AID 1794808; Recombinant Pf-apPOL, molecular beacon fluorescence, 1.5 h; inhibition, % at 10 µM; actives 0.25% (n = 210,000)
mHTT-CaM PPI inh – inhibitors of human mutant huntingtin-calmodulin interaction. actives 3.6% (n = 190,000). AlphaScreen His-mHTT/GST-CaM binding, luminescence. AID 1671202. inhibition, % at 15 µM;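 further: 0% = both proteins with DMSO and 100% = one protein alone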
The depositor's hits bear a star; . = not tested or not shown. A selection: hits, their analogues and other compounds. The true share with any hit is near 3.5%. No stated cut-off is given here; in the data, active means inhibition above about 50%; inactive means the rest.

SMILES	Pf apPOL block	mHTT-CaM PPI inh
O=C1CC(c2cccs2)CC2=C1C(c1ccc(Cl)c(Cl)c1)Nc1ccccc1N2 (configuration not stated)	-3	77*
CCn1cc(CN2CCC(C(=O)NCc3ccc(OC)cc3)CC2)c2cc(OC)ccc21	1	20
Cc1nc2sccn2c1-c1csc(Nc2ccccn2)n1	-1	29
COc1ccccc1CNC(=O)c1cnn2c(C(F)(F)F)cc(-c3ccccc3)nc12	-8	40
COc1ccc(NC(=O)CN(c2ccc(Cl)cc2)S(C)(=O)=O)cc1Cl	6	-2
O=C(CN(Cc1ccccc1Cl)S(=O)(=O)c1ccc(Cl)cc1)NCc1cccnc1	-4	14
Cc1ccc(C(=O)N2CCCCC2CCN2CCCCCC2)cc1 (configuration not stated)	-7	-4
Cc1cc(NC(=O)Cn2cc(-c3nc(-c4cnccn4)no3)ccc2=O)no1	1	-9
CN(C)c1ccc(CNC(=O)c2cn3cc(Cl)ccc3n2)cc1	0	15
COc1ccc(C2CC(=O)C3=C(C2)Nc2ccccc2NC3c2cc(C)ccc2C)cc1 (configuration not stated)	0	62*
O=C(CC1(O)C(=O)N(Cc2ccc(Cl)cc2)c2ccccc21)c1cccnc1 (configuration not stated)	-2	25
CCc1ccc(C2=C/C(=C/c3ccc(C)c(OC)c3)C(=O)O2)cc1	10	-3
Cn1nc(-c2nc(-c3ccccc3)no2)c2c1CCN(C(=O)c1ccc(F)c(Cl)c1)C2	2	16
O=C(CCN1CCN(C2c3ccccc3-c3ccccc32)CC1)Nc1ccccc1F	-2	15
Cc1cccc(-c2cc3n(n2)CCCN(C(=O)c2ccncc2)C3)c1	-2	11
CCn1cc(-c2nc(C)c(C(=O)N3CCOCC3)s2)c2cccnc21	0	9
CCCN(CCC)S(=O)(=O)c1ccc(C(=O)Nc2nc(-c3ccccn3)cs2)cc1	-7	88*
CCCc1cc(C2CCCN2C(=O)Nc2ccc(C(=O)OC)cc2)no1 (configuration not stated)	-2	3
COc1ccc(OCC(=O)N2CCc3c(c(C(=O)NCc4cccc(C)c4)nn3C)C2)cc1	-6	70*
CCN1c2cc(F)ccc2C(=O)NC12CCN(C(=O)c1ccccc1)CC2	-1	-10
COc1ccc(C=C2C(=O)N(c3ccc(Cl)c(Cl)c3)N=C2C)cc1	-4	.
COc1cc(C(Nc2cccc(C)n2)c2ccc3ccc(C)nc3c2O)ccc1O (configuration not stated)	-79	97*
O=C(OC1Cc2c(O)cc(O)cc2OC1c1cc(O)c(O)c(O)c1)c1cc(O)c(O)c(O)c1 (configuration not stated)	54*	.
Cc1oc2ccn(Cc3ccccc3F)c(=O)c2c1C(=O)N1CCCC(C)C1 (configuration not stated)	-1	11
COc1cc(C)c(C)cc1S(=O)(=O)NCCc1csc(-c2ccc(F)cc2)n1	-9	53*
SMILES	Pf apPOL block	mHTT-CaM PPI inh
COc1ccc(/C=C2N=C(/C=C/c3cccc([N+](=O)[O-])c3)OC/2=O)c(OC)c1	-1	-3
CC(=O)N1CCc2[nH]c3ccc(C(=O)N4CCOCC4)cc3c2C1	-1	36
O=C(Nc1cc(-c2ccccn2)no1)c1ccc(Cl)cc1	1	10
O=C(CN1N=C(c2ccc(Cl)cc2)CCC1=O)NCCc1ccc(Cl)cc1	-15	42
CC1=Nc2cc(C(=O)NCCCN3CCC(C)CC3)ccc2Sc2ccc(Cl)cc21	-16	53*
COC[C@@H]1CCCN1c1ccc2c(c1)O[C@@H](COCc1ccccc1)CN([C@@H](C)c1ccccc1)S2(=O)=O	0	-3
Cc1ccc(-c2ccc(C=C3C(=O)OC(C)(C)OC3=O)o2)cc1	4	7
O=C(NC1CCCCC1)N1CCN(Cc2nc3cccnc3n2-c2ccc(F)cc2)CC1	-3	3
O=C(NCCN1CCOC1=O)C(=O)NCCN1CCOC1=O	-3	-7
Cc1cc(=O)n(Cc2ccccc2C#N)c(N2CCSCC2)n1	-4	-29
CCc1ccc(C2=CC(c3ccc(Br)cc3)n3nnnc3N2)cc1 (configuration not stated)	-1	-15
Cc1noc(C)c1S(=O)(=O)N1CCN(C(=O)C2CCCO2)CC1 (configuration not stated)	-3	.
O=C(CSc1nc2ccsc2c(=O)n1Cc1ccccc1F)NC1CCCCC1	-3	-6
COc1ccc(CN2CCCC2c2c(C)noc2C)cc1O (configuration not stated)	-10	5
CCOc1ccc(Nc2c3ccccc3nc3ccccc23)cc1	-6	63*
Cc1cc(N2CCCCC2)c(F)cc1[N+](=O)[O-]	1	0
COc1cc(CN2CCN(Cc3ccc([N+](=O)[O-])cc3)CC2)cc(OC)c1	3	-10
COc1ccc(N2CCN(c3cc(N4CCN(C)CC4)ccc3[N+](=O)[O-])CC2)cc1	-5	54*
Cc1ccc(C)c(N2CCC(C(=O)Nc3cccc(C(F)(F)F)c3)C2=O)c1 (configuration not stated)	-4	79*
COc1cccc(C(=O)N2CCN(c3cc(Cl)ccc3C)CC2)c1OC	0	100*
COc1ccc2cc(C(=O)NC(C)=O)c(=Nc3ccc(F)cc3)oc2c1	2	4
COc1ccc(NC2C3CC4CC(C3)CC2C4)cc1OC (configuration not stated)	-3	62*
O=c1nc2n(-c3cccc(C(F)(F)F)c3)c3ccccc3cc-2c(=O)[nH]1	-2	1
COc1ccc(NS(=O)(=O)c2cc3c(s2)CCN(C(=O)C2CCC2)C3)cc1	-6	4
COc1ccccc1NC(=O)c1c(NCc2cccnc2)sc2c1CCC(C)C2 (configuration not stated)	-17	80*
SMILES	Pf apPOL block	mHTT-CaM PPI inh
O=C(NC1CCCC1)N1CCCC1c1nc(-c2cccc(C(F)(F)F)c2)no1 (configuration not stated)	-8	-3
Cc1ccc(C(=O)C=C(CC(=O)c2ccccc2)c2ccccc2)cc1	-7	.
CCOc1ccc(NC2=CC(=NS(=O)(=O)c3ccc(F)cc3)c3ccccc3C2=O)cc1	-5	67*
CCC(=O)Nc1ccc(Br)c2cccnc12	1	-5
O=C1c2ccccc2C(=O)c2c1oc1c3c(ccc21)OCN(CCCn1ccnc1)C3	6	100*
O=C(c1cccs1)N1CCN(c2ccc([N+](=O)[O-])c(NC3CC3)c2)CC1	-1	26
COc1cccc(/C=C2/SC(N3CCN(C)CC3)=NC2=O)c1OC	-4	-1
CC1(C)C(C=C(Cl)Cl)C1C(=O)Nc1ccc(Cl)c(Cl)c1 (configuration not stated)	-6	-21
Cc1cc(C2CCCN2C(=O)c2cc(C(F)(F)F)nn2C)no1 (configuration not stated)	-2	-12
Cc1cc(C2(c3ccc(O)c(C)c3)C(=O)N(Cc3ccccc3)c3ccccc32)ccc1O	-8	95*
COc1ccc(C(=O)N2CCCCC2c2nncn2C)cn1 (configuration not stated)	-1	-4
Cc1ccc(NC(=O)N2CCC3(CC2)Nc2cc(F)ccc2-n2cccc23)c(C)c1	0	40
CC1(C)CC(=O)C2=C(C1)OC(N)=C(C#N)C2c1cn(-c2ccccc2)nc1-c1ccc(Cl)cc1 (configuration not stated)	1	100*
Cc1noc(C)c1C1CCCN1C(=O)c1cc(-c2ccc(F)cc2)on1 (configuration not stated)	2	-4
CCCC(=O)Nc1ccc([N+](=O)[O-])cc1Cl	-5	-2
CC(C)n1cnc2cc(CNC(=O)c3ccnn3C)ccc21	3	-5
COc1cc(-c2nc3n(n2)C(c2ccccc2)C2=C(CCCC2=O)N3)cc(OC)c1OC (configuration not stated)	-3	52*
